Reference: PubChem BioAssay (NCI)
The panel holds about 83,000 compounds, 20% with a hit somewhere; the sample as a whole holds those more often.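 96-well plates, one dose, 48 hours. Percent growth reported; active if below 10.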 A number with no mark means an inactive call. The source made the active and inactive calls.

How the values were obtained:
Experiment in all cases: NCI-60 one-dose screen, 48 h (100 = growth as untreated, 0 = no growth, -100 = all killed)
SR leukemia = conditions: 10 µM unless noted
RPMI-8226 leukemia = conditions: 10 µM unless noted
OVCAR-8 ovarian = conditions: 10 µM unless noted
OVCAR-5 ovarian = conditions: 10 µM unless noted
OVCAR-4 ovarian = conditions: 10 µM unless noted
SK-OV-3 ovarian = conditions: 10 µM unless noted
IGROV1 ovarian = conditions: 10 µM unless noted
OVCAR-3 ovarian = conditions: 10 µM unless noted
HS 578T breast = conditions: 10 µM
NCI/ADR-RES ovarian = conditions: 10 µM unless noted
T-47D breast = conditions: 10 µM unless noted
BT-549 breast = conditions: 10 µM unless noted
MDA-MB-435 melanoma = conditions: 10 µM unless noted
MCF7 breast = conditions: 10 µM unless noted
HCT-116 colon = conditions: 10 µM unless noted
HCC-2998 colon = conditions: 10 µM unless noted
KM12 colon = conditions: 10 µM unless noted
SW-620 colon = conditions: 10 µM unless noted

Structure (SMILES) | growth (SR leukemia) | growth (RPMI-8226 leukemia) | growth (OVCAR-8 ovarian) | growth (OVCAR-5 ovarian) | growth (OVCAR-4 ovarian) | growth (SK-OV-3 ovarian) | growth (IGROV1 ovarian) | growth (OVCAR-3 ovarian) | growth (HS 578T breast) | growth (NCI/ADR-RES ovarian) | growth (T-47D breast) | growth (BT-549 breast) | growth (MDA-MB-435 melanoma) | growth (MCF7 breast) | growth (HCT-116 colon) | growth (HCC-2998 colon) | growth (KM12 colon) | growth (SW-620 colon)
N[C@@H](CO)C(=O)O | 103% | 96.9% | 99.8% | 104% | 109% | 111% | 110% | 98.4% | 117% | 95.4% | 96.9% | 104% | 97.4% | 104% | 103% | 98.1% | 102% | –
O=C(C=P(c1ccccc1)(c1ccccc1)c1ccccc1)CCl | 3.51% (active) | -19.2% (active) | -37.1% (active) | 1.7% (active) | -37.3% (active) | 24.6% | -69.5% (active) | -85.1% (active) | 18.6% | -27% (active) | -73.8% (active) | -11.3% (active) | -98.6% (active) | -16.6% (active) | -70.2% (active) | -21.6% (active) | 1.36% (active) | –
NS(=O)(=O)c1ccc(N2N=C(c3cccs3)CC2c2ccccc2O)cc1 (stereo unspecified) | 1.1% (active) | 7.41% (active) | 9.96% (active) | 9.55% (active) | 60.8% | 6.78% (active) | 12.7% | -20.6% (active) | 17.3% | 27.3% | 46.1% | -15.4% (active) | -41.1% (active) | 4.97% (active) | 3.06% (active) | -8.11% (active) | -15.8% (active) | –
O=Cc1ccc2nc(C(Cl)(Cl)Cl)ccc2c1 | 93.2% | 93.7% | 107% | 108% | 110% | 90.5% | 93.1% | 103% | 102% | 105% | 97.6% | 95.9% | – | 82.5% | 96.7% | 109% | 100% | 98.3%
COCCOCCOCc1n(Cc2ccc3ccccc3n2)c2ccccc2[n+]1Cc1ccc2ccccc2c1 | -37.1% (active) | -30.3% (active) | 9.25% (active) | 14.7% | 9.99% (active) | -6.91% (active) | -9.44% (active) | 1.01% (active) | 20.3% | 98.9% | 4.77% (active) | -9.56% (active) | -21.9% (active) | 4.87% (active) | 7.79% (active) | 12.8% | -41.5% (active) | –
CCCOC(=O)C1c2cc3c(cc2CC(C)C1C(=O)OCCC)OCO3 (stereo unspecified) | 90.7% | 99.8% | 102% | 84.7% | 88.7% | 101% | 75.8% | 110% | 103% | 81.4% | 86.2% | – | – | 100% | 60.1% | 98.6% | 108% | 101%
C#CC[C@@H]1C[C@]2(C)[C@H]3CC[C@@H]4[C@H]5C(C(=C)C)CC[C@]5(C(=O)NCCCCN)CC[C@@]4(C)[C@]3(C)CC[C@H]2C(C)(C)[C@H]1OC(C)=O (stereo partly specified) | -7.19% (active) | -39.1% (active) | -47.5% (active) | -87.3% (active) | -61.8% (active) | 111% | -59% (active) | -87.3% (active) | -26.2% (active) | -53.4% (active) | – | 41.2% | -92.2% (active) | -71.6% (active) | -85.7% (active) | -11.1% (active) | -66.8% (active) | -66.8% (active)
COC(=O)c1cc2oc(/C=N/NC(=O)c3cc4oc(-c5cccc(C(F)(F)F)c5)cc4[nH]3)cc2n1Cc1ccccc1 | 33% | 85.6% | 75.2% | 107% | 104% | 110% | 89.6% | 111% | 87.5% | 97.9% | 94.4% | – | 99.6% | 88.8% | 67.6% | 90.5% | 88.3% | 106%
COc1ccc(/C=c2\c(=O)n(-c3ccccc3)c3nn4c(n23)=NNC42CCCCC2)cc1 | 115% | 107% | 95.1% | 113% | 106% | 95.5% | 88.5% | 95.9% | 104% | 99.4% | – | 97.3% | 110% | 96.6% | 95.8% | 107% | 102% | 103%
C#CC[C@@H]1C[C@]2(C)[C@H]3CC=C4[C@H]5[C@@H](C)[C@H](C)CC[C@]5(C(=O)NCCCN5CCN(CCCN)CC5)CC[C@@]4(C)[C@]3(C)CC[C@H]2C(C)(C)[C@H]1OC(C)=O | -5.62% (active) | -52.1% (active) | -58.3% (active) | 29.4% | -17.5% (active) | 115% | -60.5% (active) | -73.7% (active) | -25.3% (active) | 61.7% | – | -3.81% (active) | -74.2% (active) | -75.8% (active) | -83.9% (active) | -34.1% (active) | 1.28% (active) | -51% (active)
COc1ccc(/C(=C\c2ccc3c(c2)OCO3)C(=O)Nc2nc3ccccc3s2)cc1 | 81.7% | 94.5% | 102% | 93.6% | 101% | 97.8% | 103% | 98.5% | 110% | 100% | 86.1% | 103% | – | 107% | 85.4% | 109% | 101% | 108%
CCc1ccc(Nc2ncnc3c2cnn3-c2cccc(Br)c2)cc1 | 108% | 117% | 93.3% | 102% | 105% | 104% | 113% | 103% | 103% | 100% | – | 95.8% | 98% | 102% | 96.1% | 98.1% | – | 99.6%
Cn1nc(C(F)(F)F)cc1-c1cc(Cl)c(OCc2ccc(Cl)cc2)c(-c2ccc(Cl)c(C(F)(F)F)c2)c1O | 17.6% | -21.8% (active) | 14.5% | 10.3% | 17.2% | -7.57% (active) | 25.9% | 7.63% (active) | -5.65% (active) | 1.22% (active) | – | -0.385% (active) | 1.41% (active) | 3.29% (active) | -11.1% (active) | 13.6% | – | 12.2%
Oc1c(-c2cc(C(F)(F)F)[nH]n2)cc(Cl)c(OCc2ccc(Cl)cc2)c1-c1ccc(Cl)c(C(F)(F)F)c1 | 15.2% | -27.9% (active) | 9.67% (active) | 30.3% | 19% | 6.29% (active) | 19.8% | 10.5% | 5.31% (active) | 9.38% (active) | – | -11.9% (active) | -16.9% (active) | 2.3% (active) | -23.8% (active) | 12.7% | 1.97% (active) | 8.41% (active)
COc1ccc(C2=Nn3c(nnc3-c3ccc(Cl)cc3N)SC2)cc1 | 102% | 103% | 98.1% | 99.5% | 103% | 102% | 114% | 114% | 113% | 115% | 88.1% | – | 91.4% | 89.8% | 105% | 120% | – | –
O=S(=O)(NCC[C@@H]1C[C@H]1c1ccc2ccccc2c1)c1ccc(C(F)(F)F)cc1 | 92.7% | 76% | 97.4% | 99.3% | 79.6% | 103% | 92% | 101% | 89.6% | 94.3% | – | 92.5% | 99.1% | 91.1% | 88% | 101% | 95.2% | 98.6%
CC(C)NC(=O)OCC#CCOC(=O)NC(C)C | 102% | 103% | 115% | 110% | 121% | 94.8% | 90.6% | 108% | 115% | 109% | 99.2% | 95.7% | – | 94.4% | 95.4% | 103% | 106% | 109%
Cc1cc(C)c2c(n1)sc1c(Nc3ccc(Cl)cc3Cl)ncnc12 | 4.08% (active) | 28.4% | 3.79% (active) | 57.5% | 68% | 22.2% | 69.5% | 57.3% | 90.7% | 17.9% | 36.8% | 44% | – | 19.8% | 24.9% | 58.6% | 49.8% | 44.6%
